Screens: PubChem, National Center for Advancing Translational Sciences (NCATS)
Pf Dd2 inh: inhibitors of Plasmodium falciparum Dd2 growth. Potency, µM (doses to about 28.9 µM), for the others: at the top dose activity, negative = inhibition, most hits filed as inhibitors. P. falciparum Dd2 growth, SYBR Green, 72 h. 120,000 tested, 4.3% active; active = well fitted inhibition curve with a large enough effect;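 also: plate controls were DMSO vehicle for no effect and reference drug for full effect; nearly all actives have a fitted effect of over 65% in size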
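Readout: SYBR Green fluorescence, 485 nm excitation, 535 nm emission, after ~16 h lysis at 37C. Before that, Dd2-infected red cells (2.5% hematocrit) grew 72 h with compound, 29 uM top final concentration.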
* marks the source's active call; other numbers are inactive results; i = inactive; [ ] = remark or other dose. Many of the other results were omitted from the sample, so hits are more common in it than they were. Potency is read from the fitted curve at half-maximal effect.

SMILES | Pf Dd2 inh
CCC[C@H]1CN(Cc2c(C)noc2C)C[C@@H]1NC(=O)C1CCOCC1 | -3.7%
COc1ccc(N2CC(c3noc(-c4cccc(C)c4)n3)CC2=O)cc1 (configuration not stated) | i
CN1CCC(C(=O)N2C3CCC2CN(Cc2cccnc2)C3)CC1 | -3.4%
CC(=O)Nc1ccc(CN(C)C2CCc3ccccc32)cc1 (configuration not stated) | -8.4%[44.1 µM]
COc1ccc(NC(=O)c2ccc3c(c2)OCCN(C2CCC2)C3)c(F)c1 | i
COc1cccc(N2C(=O)[C@@H]3C[C@@H](NC(=O)C4CCN(c5nccc(C(F)(F)F)n5)CC4)CCN3C2=O)c1 | -10.3%
C[C@@H]1C(=O)O[C@H]2[C@H]1CC[C@@]1(C)Cc3sc(NC(=O)Nc4ccc(Oc5ccccc5)cc4)nc3[C@@H](C)[C@H]21 | 11.2µM*
Cc1ccsc1C(=O)N1CCc2nn(C)c(=O)n2CC1 | 27.2%
CCN1CCSc2ccc(C(=O)NCc3ccc(OC)cc3)cc21 | -21.2%
Cc1cccc(CN2CCc3nc(N(C)Cc4cccnc4)[nH]c(=O)c3CC2)c1 | -22.5%[5.79 µM]
COc1ccc(OCc2nc(C)c(CCO)c(=O)n2CC(=O)Nc2cccc(Cl)c2)cc1 | -7.9%
Cc1n[nH]c(C)c1C(NC(=O)c1c(C)nc2ccc(Cl)cn12)C(=O)O (configuration not stated) | -11.0%
Fc1ccc(NCc2ccccc2-c2nnc(-c3ccccc3Cl)o2)cc1 | 12.6µM*
CC(C)NC[C@H]1O[C@@H]2C[C@@H](CC(=O)N3CCC(F)(F)C3)O[C@@H]2[C@@H]1O | 23.5%[44.1 µM]
CCCCn1cc(S(=O)(=O)c2ccccc2)c(=O)c2cc(F)c(N3CCN(CCC)CC3)cc21 | -10.4%
COc1cc2c(=O)c(S(=O)(=O)c3ccc(F)cc3)cn(Cc3ccccc3C)c2cc1OC | 11.2µM*
CC(=O)c1sc2c(c1C)c(=O)n(-c1ccc(Cl)cc1)c(=O)n2Cc1cc(=O)n2cc(Cl)ccc2n1 | 1.26µM*
COC1CCOC2(CCN(C(=O)CCc3nc4ccccc4s3)CC2)C1 (configuration not stated) | -9.0%
C#CCNC(=O)CC[C@@H]1CNC(=O)[C@@H]2C[C@H](NC(=O)c3cccc(F)c3)CN12 | 36.4%[44.1 µM]
CC(C)(C)c1ccccc1NC(=O)CSc1nc(-c2cccs2)cc(C(F)(F)F)n1 | i
COCCNC(=O)[C@@H]1C[C@H](Oc2ccccc2)CN1C(=O)c1cc2ccccc2[nH]1 | -29.7%
COC1CCOC2(CCN(C(=O)c3ccccn3)CC2)C1 (configuration not stated) | 132.1%
COc1cccc(CN2CC3(C2)NC(=O)c2ccccc2O3)c1 | -4.1%[44.1 µM]
COCCN1C(=O)c2ccccc2C(C(=O)Nc2nncs2)C12CCCC2 (configuration not stated) | -9.7%
COc1ccc(-c2nc(C)nc3c2CN(C(=O)c2ccc(C)cc2)CC3)cc1 | -12.5%
SMILES | Pf Dd2 inh
COc1ccc(-c2noc(-c3nnn(-c4ccc(C)cc4C)c3C)n2)cc1 | 24.6%
CCn1nc(C(C)C)cc1C(=O)N1CCc2onc(-c3cccc(F)c3)c2C1 | -23.8%
COc1ccc(CCC(=O)N2CCC(Cc3nc(-c4ccc(F)cc4)no3)CC2)cc1 | -22.6%
CC(C)CCN1CCC2(CC1)C(=NC1CCCCC1)NC(=O)N2c1cccnc1 | 11.9%
COC(=O)c1ccc(Cn2c(SCC(=O)Nc3ccc(F)cc3)nc3ccccc32)cc1 | 22.4%
Cc1ccc(NC(=O)C2CCCN(c3ncnc4onc(-c5ccc(F)cc5)c34)C2)c(Cl)c1 (configuration not stated) | -10.8%
CCCc1noc(-c2cn(C3CCN(C(=O)c4ccc(OC)c(F)c4)CC3)nn2)n1 | -13.4%
CN1C[C@@H](NC(=O)c2ccc(F)cc2)C[C@H]1c1nc(-c2cncnc2)no1 | i
CN(C)C(=O)c1ccc2c(c1)n(Cc1cccc(F)c1)c(=O)c1ccnn12 | i
CCCN(CCC)CC(O)Cn1cc(/C=C/C(=O)c2ccc(OC)cc2)c2ccccc21 (configuration not stated) | 3.16µM*
Cc1cncc(C(=O)N2CCOc3c(O)cc(-c4nc5ccccc5s4)cc3C2)c1 | 7.94µM*
O=C(C1CCCC1)N1CCC(N2C(=O)C(OCC3CC3)C23CCCCC3)CC1 (configuration not stated) | i
Cn1cc(CNCC2(COc3ccc(C(F)(F)F)cn3)C[C@@H](O)[C@@H](O)C2)cn1 (some centres not stated) | i
COc1ccc(N(C)C(=O)c2c(C)oc3c2CN(Cc2ccc(F)cc2)CC3)cc1 | 12.6µM*
Cc1ccc(N2CCN(S(=O)(=O)c3ccc4[nH]c5c(c4c3)CCCCC5)CC2)c(C)c1 | -13.7%
COCC(=O)NCC12CCCC=C1NC(=O)CC2 (configuration not stated) | -17.4%
COCC(=O)NC[C@@H]1CC[C@H]2C[C@@H]1C2(C)C | -3.6%[44.1 µM]
CCCc1noc(-c2cn(C3CCN(C(=O)c4ccc(C#N)cc4)CC3)nn2)n1 | 12.6µM*
O=C(C1CN(c2ccc(F)cc2)C(=O)N1)N1CCN(Cc2ccccc2)CC1 (configuration not stated) | i
O=C(NCc1cccs1)c1nc(-c2cccnc2)c2cnccn12 | 11.2µM*
Cc1ccccc1C(=O)Nc1sc2c(c1C(=O)N1CCCCC1)CCC(C(C)(C)C)C2 (configuration not stated) | 5.62µM*
Cc1ccc(C)c(N2CCN(C(=O)c3cnn(-c4ccccc4Cl)c3C3CCN(C(=O)OC(C)(C)C)CC3)CC2)c1 | 3.55µM*
CC1CCN(C(=O)Cn2cc(SCC(=O)NCc3ccccc3)c3ccccc32)CC1 | -11.9%
COCc1nc(C2CCCN(C(=O)c3ccsc3)C2)no1 (configuration not stated) | 26.2%
Cc1c(CN2CCC(N(C(=O)NCCc3ccccc3)C3CCOCC3)CC2)cnn1C | -6.4%
SMILES | Pf Dd2 inh
CCOc1ccc(-n2c(=O)c3c4c(sc3n(Cc3cc(=O)n5cc(Cl)ccc5n3)c2=O)CCC4)cc1 | 1.1%
COc1ccc(C)cc1NS(=O)(=O)c1cc2c3c(c1)CC(=O)N3CCC2 | 18.7%
CCCCN(CC)CCCNC(=O)c1cc2c(=O)[nH]c3ccccc3c2n1C | 8.91µM*
COC(=O)c1ccc(OCC2c3cc(OC)c(OC)cc3CCN2C(=O)c2ccc(OC)cc2)cc1 (configuration not stated) | 7.08µM*
CC(C)CCNC(=O)Cn1ccn2nc3c(c2c1=O)CCCC3 | -8.6%
O=C(c1ccc(C2CCCNC2)cc1)N1CCCN(c2ncccn2)CC1 (configuration not stated) | -1.7%
CN(C(=O)c1ccc2nc(-c3ccc(F)cc3)cn2c1)C1CCOCC1 | -6.3%
Cc1ccccc1-c1cc(-c2cn[nH]c2)c2cncn2c1 | -25.7%[44.1 µM]
OCC1(CCc2ccccc2)CCCNC1 (configuration not stated) | i
CCOCC(=O)N1CCC(N2CC3CC(C2)[C@H]2CCCC(=O)N2C3)CC1 (some centres not stated) | 4.2%
Cc1nnc2n1CCC(NC(=O)c1cnccn1)CC2 (configuration not stated) | 17.8%
